This is an account of results in publication PMC7862700, “An all-to-all approach to the identification of sequence-specific readers for epigenetic DNA modifications on cytosine”.

What all share (experiment): DAPPL (digital affinity profiling via proximity ligation, sequencing); 10 mM Tris-HCl pH 7.5, 50 mM NaCl, 1 mM DTT, 4% glycerol, room temperature, 30 min; GST-TFs on glutathione beads, 16-mer random dsDNA library, 0.1% formaldehyde crosslink after washing; high values mean tight binding
For one assay, the target named is T1, FEV (Homo sapiens, UniProt Q99581 1-238).
T1 sequence: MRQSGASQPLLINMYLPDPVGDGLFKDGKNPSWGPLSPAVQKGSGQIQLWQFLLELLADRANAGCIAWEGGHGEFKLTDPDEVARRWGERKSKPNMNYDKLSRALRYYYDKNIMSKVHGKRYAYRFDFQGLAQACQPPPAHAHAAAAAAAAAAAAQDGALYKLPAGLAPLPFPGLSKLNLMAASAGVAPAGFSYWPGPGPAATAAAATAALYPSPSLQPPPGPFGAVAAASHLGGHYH
The conditions noted are these: protein: recombinant; tags: N-terminal GST; dsDNA, one strand shown. The method, boiled down:
(§1)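 Human transcription factors fused to GST were expressed in yeast, captured on glutathione beads, given DNA barcodes and pooled with a GST-only negative control. Pools were incubated with 200 nmole of a 16-mer random double-stranded DNA library in Tris/NaCl/DTT/glycerol buffer at room temperature for 30 min. They were then washed, crosslinked with 0.1% formaldehyde, proximity-ligated (BsaI/T4 ligase, 1 h, 37 °C), PCR-amplified and sequenced on an Illumina NextSeq500. Binding signal is each 6-mer's read frequency for a factor divided by its frequency for the GST control.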

Another assay addresses ETV5 (Homo sapiens, UniProt P41161 1-510). To be noted: protein: recombinant; tags: N-terminal GST; dsDNA, one strand shown. In a few lines:
as §1

In another assay the target is HSF1 (Homo sapiens, UniProt Q00613 1-529). To be noted: protein: recombinant; tags: N-terminal GST; chain copies: 3; dsDNA, one strand shown. The method, boiled down: as §1
Another assay concerns the target T2, SPIC (Homo sapiens, UniProt Q8N5J4 1-248).
T2 sequence: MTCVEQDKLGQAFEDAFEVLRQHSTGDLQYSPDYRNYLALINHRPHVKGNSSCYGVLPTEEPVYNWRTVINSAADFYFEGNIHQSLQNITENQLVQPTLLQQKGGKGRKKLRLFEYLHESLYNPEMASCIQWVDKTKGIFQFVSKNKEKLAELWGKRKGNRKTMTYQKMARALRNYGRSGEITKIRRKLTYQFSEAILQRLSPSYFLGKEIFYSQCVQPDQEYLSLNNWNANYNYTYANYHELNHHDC
The conditions noted are these: protein: recombinant; tags: N-terminal GST; dsDNA, one strand shown. In a few lines:
as §1

In another assay the target is ELF4 (Homo sapiens, UniProt Q99607 1-663). The conditions noted are these: protein: recombinant; tags: N-terminal GST; dsDNA, one strand shown. The method, boiled down:
as §1

A further assay deals with T3, ELK4 (Homo sapiens, UniProt P28324-2 1-405).
T3 sequence: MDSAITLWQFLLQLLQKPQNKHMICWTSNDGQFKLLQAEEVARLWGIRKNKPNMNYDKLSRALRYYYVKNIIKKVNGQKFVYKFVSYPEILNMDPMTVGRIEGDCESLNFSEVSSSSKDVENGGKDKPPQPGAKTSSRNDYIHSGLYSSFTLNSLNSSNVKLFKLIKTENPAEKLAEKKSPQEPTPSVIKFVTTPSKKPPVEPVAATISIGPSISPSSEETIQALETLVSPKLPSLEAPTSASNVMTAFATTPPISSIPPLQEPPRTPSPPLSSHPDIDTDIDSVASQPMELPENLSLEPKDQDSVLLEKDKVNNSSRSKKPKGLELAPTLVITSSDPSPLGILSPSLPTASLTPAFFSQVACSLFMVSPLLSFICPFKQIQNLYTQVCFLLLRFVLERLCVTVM
To be noted: protein: recombinant; tags: N-terminal GST; dsDNA, one strand shown. The method, boiled down: as §1

The next assay has as its target T4, ETV2 (Homo sapiens, UniProt O00321 1-342).
T4 sequence: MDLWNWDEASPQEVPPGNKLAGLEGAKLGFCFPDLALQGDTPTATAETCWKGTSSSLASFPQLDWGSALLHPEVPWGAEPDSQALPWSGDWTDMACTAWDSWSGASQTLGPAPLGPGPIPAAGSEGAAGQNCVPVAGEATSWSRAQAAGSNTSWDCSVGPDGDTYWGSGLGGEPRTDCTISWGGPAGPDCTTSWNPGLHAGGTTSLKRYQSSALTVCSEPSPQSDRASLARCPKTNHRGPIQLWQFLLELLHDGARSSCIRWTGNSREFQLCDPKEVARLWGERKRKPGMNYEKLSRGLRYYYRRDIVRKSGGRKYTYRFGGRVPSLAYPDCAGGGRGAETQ
To be noted: protein: recombinant; tags: N-terminal GST; dsDNA, one strand shown. In a few lines:
as §1

For a further assay, the target named is T5, ELF3 (Homo sapiens, UniProt P78545 1-371).
T5 sequence: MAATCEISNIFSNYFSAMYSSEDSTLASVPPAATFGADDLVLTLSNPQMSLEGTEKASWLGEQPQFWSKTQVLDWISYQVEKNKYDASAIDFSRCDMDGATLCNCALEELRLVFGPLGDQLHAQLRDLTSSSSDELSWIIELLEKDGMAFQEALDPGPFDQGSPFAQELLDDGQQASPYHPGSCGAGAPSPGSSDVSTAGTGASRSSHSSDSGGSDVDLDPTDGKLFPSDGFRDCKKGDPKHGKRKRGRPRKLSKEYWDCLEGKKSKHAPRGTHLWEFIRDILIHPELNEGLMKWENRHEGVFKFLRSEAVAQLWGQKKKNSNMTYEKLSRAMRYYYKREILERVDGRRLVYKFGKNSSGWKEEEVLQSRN
The conditions noted are these: protein: recombinant; tags: N-terminal GST; dsDNA, one strand shown. The method, boiled down:
as §1

A further assay addresses CRX (Homo sapiens, UniProt O43186 1-299). The conditions noted are these: protein: recombinant; tags: N-terminal GST; dsDNA, one strand shown. In a few lines:
as §1

A further assay concerns the target ETV1 (Homo sapiens, UniProt P50549 1-477). To be noted: protein: recombinant; tags: N-terminal GST; dsDNA, one strand shown. The method, boiled down: as §1
Another assay addresses T6, ERF (Homo sapiens, UniProt P50548 1-548).
T6 sequence: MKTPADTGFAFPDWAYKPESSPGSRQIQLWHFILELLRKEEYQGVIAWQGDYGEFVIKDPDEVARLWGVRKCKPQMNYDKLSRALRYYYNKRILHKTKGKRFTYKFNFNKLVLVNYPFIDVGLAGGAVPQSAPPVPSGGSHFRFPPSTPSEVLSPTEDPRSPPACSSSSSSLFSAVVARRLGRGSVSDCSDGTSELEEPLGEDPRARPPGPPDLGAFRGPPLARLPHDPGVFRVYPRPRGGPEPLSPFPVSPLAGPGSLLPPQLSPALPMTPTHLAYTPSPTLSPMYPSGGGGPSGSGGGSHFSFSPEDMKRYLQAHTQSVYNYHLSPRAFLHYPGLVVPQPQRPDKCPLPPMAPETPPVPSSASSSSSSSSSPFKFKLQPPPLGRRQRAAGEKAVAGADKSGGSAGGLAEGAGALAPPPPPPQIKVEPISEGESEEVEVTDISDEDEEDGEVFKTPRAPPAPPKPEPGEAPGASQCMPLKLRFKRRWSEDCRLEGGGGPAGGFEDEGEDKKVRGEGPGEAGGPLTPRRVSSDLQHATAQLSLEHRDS
The conditions noted are these: protein: recombinant; tags: N-terminal GST; dsDNA, one strand shown. The method, boiled down:
as §1

The next assay concerns the target T7, ETV3L (Homo sapiens, UniProt Q6ZN32 1-361).
T7 sequence: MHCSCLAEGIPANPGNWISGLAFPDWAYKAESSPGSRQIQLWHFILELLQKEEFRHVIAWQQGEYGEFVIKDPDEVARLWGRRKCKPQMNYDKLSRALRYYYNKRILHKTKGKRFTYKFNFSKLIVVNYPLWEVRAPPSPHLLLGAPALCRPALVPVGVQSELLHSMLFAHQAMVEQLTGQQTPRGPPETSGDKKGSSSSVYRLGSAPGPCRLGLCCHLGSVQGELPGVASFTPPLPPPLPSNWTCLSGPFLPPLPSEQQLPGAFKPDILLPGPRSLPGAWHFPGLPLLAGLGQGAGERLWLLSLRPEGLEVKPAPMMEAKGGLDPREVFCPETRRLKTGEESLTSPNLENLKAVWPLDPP
To be noted: protein: recombinant; tags: N-terminal GST; dsDNA, one strand shown. In a few lines:
as §1

Another assay deals with T8, ETS2 (Homo sapiens, UniProt P15036 1-469).
T8 sequence: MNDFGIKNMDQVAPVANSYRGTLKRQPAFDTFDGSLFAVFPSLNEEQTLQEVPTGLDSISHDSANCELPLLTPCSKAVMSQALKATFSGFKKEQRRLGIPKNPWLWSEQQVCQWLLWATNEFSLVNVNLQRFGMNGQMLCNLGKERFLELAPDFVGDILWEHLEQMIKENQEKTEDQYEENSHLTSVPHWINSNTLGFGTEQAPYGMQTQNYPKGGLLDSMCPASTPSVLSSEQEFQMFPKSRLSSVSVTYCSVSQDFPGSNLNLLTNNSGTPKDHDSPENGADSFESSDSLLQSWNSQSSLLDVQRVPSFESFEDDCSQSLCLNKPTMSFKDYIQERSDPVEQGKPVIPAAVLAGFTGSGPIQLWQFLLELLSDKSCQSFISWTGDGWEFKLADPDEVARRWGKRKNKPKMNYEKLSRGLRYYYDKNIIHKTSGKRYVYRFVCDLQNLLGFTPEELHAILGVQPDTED
The conditions noted are these: protein: recombinant; tags: N-terminal GST; dsDNA, one strand shown. The method, boiled down:
as §1

The target of a further assay is T9, SPDEF (Homo sapiens, UniProt O95238 1-335).
T9 sequence: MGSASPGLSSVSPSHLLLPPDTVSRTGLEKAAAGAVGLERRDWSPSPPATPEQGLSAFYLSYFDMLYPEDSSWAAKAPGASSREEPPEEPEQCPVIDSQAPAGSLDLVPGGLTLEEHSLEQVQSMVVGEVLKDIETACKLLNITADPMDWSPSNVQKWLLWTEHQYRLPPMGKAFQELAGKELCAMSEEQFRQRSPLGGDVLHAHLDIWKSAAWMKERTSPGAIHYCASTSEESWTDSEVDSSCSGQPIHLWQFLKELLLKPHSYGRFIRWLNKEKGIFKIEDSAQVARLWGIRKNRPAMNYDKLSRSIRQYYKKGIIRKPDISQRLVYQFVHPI
To be noted: protein: recombinant; tags: N-terminal GST; dsDNA, one strand shown. In a few lines:
as §1

The next assay has as its target T10, ETV7 (Homo sapiens, UniProt Q9Y603 1-341).
T10 sequence: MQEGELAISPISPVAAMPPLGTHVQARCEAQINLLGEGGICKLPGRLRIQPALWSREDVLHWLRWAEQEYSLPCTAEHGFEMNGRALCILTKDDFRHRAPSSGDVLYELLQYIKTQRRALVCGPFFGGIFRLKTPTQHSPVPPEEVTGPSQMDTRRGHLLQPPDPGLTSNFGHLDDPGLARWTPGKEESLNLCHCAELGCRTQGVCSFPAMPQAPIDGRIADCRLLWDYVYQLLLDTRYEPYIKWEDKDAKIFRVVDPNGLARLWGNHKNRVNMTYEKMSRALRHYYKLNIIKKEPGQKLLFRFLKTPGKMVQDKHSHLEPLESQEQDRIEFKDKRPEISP
To be noted: protein: recombinant; tags: N-terminal GST; dsDNA, one strand shown. In a few lines: as §1

The target in a further assay is T11, ELF5 (Homo sapiens, UniProt Q9UKW6-2 1-255).
T11 sequence: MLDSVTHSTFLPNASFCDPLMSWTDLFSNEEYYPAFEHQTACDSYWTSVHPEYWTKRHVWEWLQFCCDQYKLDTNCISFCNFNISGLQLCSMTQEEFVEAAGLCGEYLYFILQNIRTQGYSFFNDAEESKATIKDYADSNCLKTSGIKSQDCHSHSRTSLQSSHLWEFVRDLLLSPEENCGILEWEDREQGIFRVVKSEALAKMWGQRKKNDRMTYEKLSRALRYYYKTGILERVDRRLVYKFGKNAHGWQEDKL
To be noted: protein: recombinant; tags: N-terminal GST; dsDNA, one strand shown. In a few lines:
as §1

Another assay addresses T12, ETV3 (Homo sapiens, UniProt P41162-2 1-143).
T12 sequence: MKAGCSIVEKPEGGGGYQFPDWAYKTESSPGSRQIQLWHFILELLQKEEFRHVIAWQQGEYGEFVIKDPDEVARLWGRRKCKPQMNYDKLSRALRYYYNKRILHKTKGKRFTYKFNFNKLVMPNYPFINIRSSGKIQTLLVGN
The conditions noted are these: protein: recombinant; tags: N-terminal GST; dsDNA, one strand shown. In a few lines:
as §1

A further assay has as its target ETV6 (Homo sapiens, UniProt P41212 1-452). The conditions noted are these: protein: recombinant; tags: N-terminal GST; dsDNA, one strand shown. The method, boiled down:
as §1

ETV1, sequence (P50549 whole entry): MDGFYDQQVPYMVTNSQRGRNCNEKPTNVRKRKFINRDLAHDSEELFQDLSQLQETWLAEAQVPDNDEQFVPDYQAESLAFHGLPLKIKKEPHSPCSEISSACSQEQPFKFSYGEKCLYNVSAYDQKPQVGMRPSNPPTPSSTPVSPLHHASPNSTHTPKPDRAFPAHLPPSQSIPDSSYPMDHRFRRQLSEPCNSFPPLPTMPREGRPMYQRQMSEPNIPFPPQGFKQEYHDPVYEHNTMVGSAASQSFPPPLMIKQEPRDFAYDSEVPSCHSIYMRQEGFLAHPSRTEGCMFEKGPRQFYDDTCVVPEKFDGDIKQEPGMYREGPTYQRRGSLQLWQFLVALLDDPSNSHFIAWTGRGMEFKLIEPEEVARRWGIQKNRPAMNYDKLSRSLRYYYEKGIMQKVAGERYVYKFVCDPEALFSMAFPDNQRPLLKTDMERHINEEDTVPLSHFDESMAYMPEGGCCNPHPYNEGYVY
HSF1, sequence (Q00613 whole entry): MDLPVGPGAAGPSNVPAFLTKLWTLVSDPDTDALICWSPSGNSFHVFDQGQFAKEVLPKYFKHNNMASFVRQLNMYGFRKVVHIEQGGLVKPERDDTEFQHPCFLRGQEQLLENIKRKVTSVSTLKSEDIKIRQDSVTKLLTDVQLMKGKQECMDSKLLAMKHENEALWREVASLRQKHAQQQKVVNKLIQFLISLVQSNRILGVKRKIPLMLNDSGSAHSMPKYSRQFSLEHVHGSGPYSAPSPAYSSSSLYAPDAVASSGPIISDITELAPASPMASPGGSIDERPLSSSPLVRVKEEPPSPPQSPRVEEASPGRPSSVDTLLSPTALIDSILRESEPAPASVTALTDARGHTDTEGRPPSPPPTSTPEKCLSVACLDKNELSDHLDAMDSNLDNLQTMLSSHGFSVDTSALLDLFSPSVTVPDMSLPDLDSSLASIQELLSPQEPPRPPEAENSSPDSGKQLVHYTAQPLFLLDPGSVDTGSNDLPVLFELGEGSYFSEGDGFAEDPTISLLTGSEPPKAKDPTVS
ELF4, sequence (Q99607 whole entry): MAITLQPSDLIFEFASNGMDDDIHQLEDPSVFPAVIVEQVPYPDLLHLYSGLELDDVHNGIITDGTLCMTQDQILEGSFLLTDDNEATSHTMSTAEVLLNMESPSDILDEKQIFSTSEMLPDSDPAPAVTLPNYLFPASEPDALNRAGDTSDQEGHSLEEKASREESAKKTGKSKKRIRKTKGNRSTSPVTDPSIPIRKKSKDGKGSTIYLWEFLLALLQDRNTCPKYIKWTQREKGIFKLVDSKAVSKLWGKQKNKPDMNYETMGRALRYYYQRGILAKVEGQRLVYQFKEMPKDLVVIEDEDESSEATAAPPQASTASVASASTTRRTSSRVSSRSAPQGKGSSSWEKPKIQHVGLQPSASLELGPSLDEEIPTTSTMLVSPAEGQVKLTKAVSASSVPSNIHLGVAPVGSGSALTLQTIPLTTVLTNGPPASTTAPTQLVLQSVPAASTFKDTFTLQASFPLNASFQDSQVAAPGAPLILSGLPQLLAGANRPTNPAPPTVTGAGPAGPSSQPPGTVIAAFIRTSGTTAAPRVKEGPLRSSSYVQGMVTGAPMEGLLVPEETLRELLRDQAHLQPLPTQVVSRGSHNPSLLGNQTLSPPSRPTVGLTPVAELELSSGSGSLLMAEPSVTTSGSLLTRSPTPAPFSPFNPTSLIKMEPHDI
CRX, sequence (O43186 whole entry): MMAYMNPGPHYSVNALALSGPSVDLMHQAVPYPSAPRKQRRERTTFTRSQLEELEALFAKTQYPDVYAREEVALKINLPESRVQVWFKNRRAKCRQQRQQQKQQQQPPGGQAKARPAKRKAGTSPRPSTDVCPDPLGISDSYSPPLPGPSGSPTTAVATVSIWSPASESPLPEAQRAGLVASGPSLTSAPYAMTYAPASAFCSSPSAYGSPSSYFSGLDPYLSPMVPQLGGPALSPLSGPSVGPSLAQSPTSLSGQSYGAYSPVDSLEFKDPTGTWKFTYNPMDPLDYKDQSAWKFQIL
ETV5, sequence (P41161 whole entry): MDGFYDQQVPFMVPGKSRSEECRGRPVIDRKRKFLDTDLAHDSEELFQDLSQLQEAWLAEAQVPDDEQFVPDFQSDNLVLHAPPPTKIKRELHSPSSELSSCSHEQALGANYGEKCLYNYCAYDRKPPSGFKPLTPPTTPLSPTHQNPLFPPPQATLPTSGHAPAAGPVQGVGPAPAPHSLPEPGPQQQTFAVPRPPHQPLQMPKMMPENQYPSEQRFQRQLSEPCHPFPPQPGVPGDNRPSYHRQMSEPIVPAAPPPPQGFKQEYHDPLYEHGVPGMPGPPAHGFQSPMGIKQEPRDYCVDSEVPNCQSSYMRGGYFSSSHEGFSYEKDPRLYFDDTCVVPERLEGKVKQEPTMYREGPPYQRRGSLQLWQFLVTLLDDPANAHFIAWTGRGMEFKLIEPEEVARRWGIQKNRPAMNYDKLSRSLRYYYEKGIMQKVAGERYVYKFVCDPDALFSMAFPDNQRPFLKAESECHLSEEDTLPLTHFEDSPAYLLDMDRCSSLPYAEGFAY
ETV6, sequence (P41212 whole entry): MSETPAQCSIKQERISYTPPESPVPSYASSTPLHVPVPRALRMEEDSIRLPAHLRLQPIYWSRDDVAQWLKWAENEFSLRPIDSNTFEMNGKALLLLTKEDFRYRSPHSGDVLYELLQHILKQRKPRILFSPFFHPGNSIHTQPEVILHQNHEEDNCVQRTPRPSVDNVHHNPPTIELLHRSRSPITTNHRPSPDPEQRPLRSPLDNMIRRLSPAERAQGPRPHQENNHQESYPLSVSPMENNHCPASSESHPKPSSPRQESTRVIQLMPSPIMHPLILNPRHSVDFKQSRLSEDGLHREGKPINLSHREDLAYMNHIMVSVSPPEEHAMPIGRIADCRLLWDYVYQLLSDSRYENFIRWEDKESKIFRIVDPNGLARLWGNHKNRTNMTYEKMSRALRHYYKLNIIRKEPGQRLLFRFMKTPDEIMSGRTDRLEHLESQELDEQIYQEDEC

For the sequence CAATAC, the binding signal was 1.27 fold enrichment (6-mer frequency, TF over GST control) with FEV; 1.26 fold enrichment (6-mer frequency, TF over GST control) in the assay with ETV5; 1.07 fold enrichment (6-mer frequency, TF over GST control) in the assay with HSF1; 1.16 fold enrichment (6-mer frequency, TF over GST control) with SPIC; 1.23 fold enrichment (6-mer frequency, TF over GST control) with ELF4; 1.39 fold enrichment (6-mer frequency, TF over GST control) in the assay with ELK4. Further, the binding signal with ETV2 was 1.22 fold enrichment (6-mer frequency, TF over GST control); in the assay with ELF3, 1.29 fold enrichment (6-mer frequency, TF over GST control); in the assay with CRX, 1.04 fold enrichment (6-mer frequency, TF over GST control); in the assay with ETV1 it was 1.3 fold enrichment (6-mer frequency, TF over GST control); with ERF, 1.38 fold enrichment (6-mer frequency, TF over GST control); with ETV3L, 1.3 fold enrichment (6-mer frequency, TF over GST control). Also, the binding signal was 1.22 fold enrichment (6-mer frequency, TF over GST control) with ETS2; 1.23 fold enrichment (6-mer frequency, TF over GST control) with SPDEF; 1.35 fold enrichment (6-mer frequency, TF over GST control) in the assay with ETV7; 1.18 fold enrichment (6-mer frequency, TF over GST control) in the assay with ELF5; 1.29 fold enrichment (6-mer frequency, TF over GST control) with ETV3; 1.22 fold enrichment (6-mer frequency, TF over GST control) in the assay with ETV6.
